Compounds with a hit are over-represented: about 4.1% of the library has one in this group of screens.
ssDAF12 agonist – activators of S. stercoralis DAF-12 nuclear receptor; activation, % at 6.8 µM; HEK293 ssDAF-12/GRIP1 lit1-tk-luc reporter, luminescence; % of 3 µM dafachronic acid response; AID 652126; 370,000 compounds, 1% hits;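 active means activation above the mean over all tested compounds plus 3 SD, cut at about 0.9% in these data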;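 further: 0% = DMSO-only wells and 100% = 3 µM delta7-dafachronic acid wells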
DAX1 inh-1 – inhibitors of DAX1 repression of SF-1 activated StAR promoter. HEK293T StAR-luciferase reporter, SF-1/DAX-1 repression relief. 370,000 compounds, 1.1% hits. AID 652010. inhibition, % at 6.8 µM;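 active means inhibition above the mean over all tested compounds plus 3 SD, cut at about 3.6% in these data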;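 further: 0% = DAX-1 cells with DMSO and 100% = cells lacking DAX-1 with DMSO; higher inhibition means more luminescence from relief of DAX-1 repression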
hgDAF-12 ag – agonists of H. glycines DAF-12 nuclear receptor. activation, % at 6.8 µM. 370,000 compounds, 1.8% hits. HEK293 GAL4-hgDAF12 UAS-luciferase reporter, agonist luminescence; normalized to butyrate control;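 active means activation above a cutoff set at the mean of all screened compounds plus 3 SD, cut at about 10% in these data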;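 further: 0% = DMSO wells and 100% = sodium butyrate wells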
DAX1 inh-2 – inhibitors of human orphan nuclear receptor DAX1 (NR0B1) | HEK293 Gal4-DAX1 luciferase reporter, luminescence | AID 504766 | 340,000 compounds, 0.99% hits | P51843 | inhibition, % at 6.75 µM;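 active means inhibition above the mean over all tested compounds plus 3 SD, cut at about 4.2% in these data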;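 further: 0% = DAX1-transfected cells with DMSO and 100% = empty-vector control cells with DMSO; inhibition shows as a rise in luminescence from relieved DAX1 repression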
hcDAF-12 act – H. contortus DAF-12 activation, primary screen; HEK293 hcDAF-12 lit1-tk-luc reporter, luminescence; 0% DMSO, 100% Δ7-dafachronic acid; AID 652067; 370,000 compounds, 1.4% hits; activation, % at 6.8 µM;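 active means activation above the mean of all tested compounds plus 3 SD, cut at about 5.5% in these data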;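 further: 100% = response to 3 µM Δ7-dafachronic acid high control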
DAX1 inh confirm – NR0B1 (human) inhibition, confirmation. shares compounds with DAX1 inh-1. HEK293T StAR-promoter luciferase reporter, SF-1/DAX-1 repression. inhibition, % at 6.8 µM. 2,400 compounds, 87% hits;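 active means inhibition above the average of every tested compound plus 3 SD, cut at about 3.8% in these data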;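 further: 0% = DAX-1 cells with DMSO and 100% = no DAX-1 control cells with DMSO; active compounds raise luminescence by relieving repression of the StAR reporter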
Target sequence (P51843 whole entry, looked up): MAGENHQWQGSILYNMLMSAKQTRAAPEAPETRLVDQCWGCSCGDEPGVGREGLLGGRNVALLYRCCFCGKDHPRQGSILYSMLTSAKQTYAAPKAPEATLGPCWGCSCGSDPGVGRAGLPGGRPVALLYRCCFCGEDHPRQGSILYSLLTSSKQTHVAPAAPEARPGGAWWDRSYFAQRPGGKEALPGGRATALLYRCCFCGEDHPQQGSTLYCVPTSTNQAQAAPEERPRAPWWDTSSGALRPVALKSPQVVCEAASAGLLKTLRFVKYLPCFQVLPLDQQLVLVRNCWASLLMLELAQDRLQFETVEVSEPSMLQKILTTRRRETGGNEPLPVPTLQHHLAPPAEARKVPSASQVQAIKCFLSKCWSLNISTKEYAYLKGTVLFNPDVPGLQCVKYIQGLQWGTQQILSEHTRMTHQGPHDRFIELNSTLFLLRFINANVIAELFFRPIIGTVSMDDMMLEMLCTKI
SF1 AF2mut Luc – nonselective inhibitor or artifact in SF-1 mutant DAX1 counter-screen. shares compounds with DAX1 inh-1. inhibition, % at 6.8 µM. HEK293 StAR-luciferase, SF-1 AF2 mutant, luminescence. AID 652136. 2,400 compounds, 78% hits;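 active means inhibition above the mean of all tested compounds plus 3 SD, cut at about 3% in these data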;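 further: 0% = DAX-1 transfected cells with DMSO and 100% = cells without DAX-1 with DMSO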
LXR ag – LXR-beta agonism as hcDAF-12 counter-screen | shares compounds with hcDAF-12 act | HEK293 Gal4-LXR tk-luc reporter, luminescence, 24 h; normalized: DMSO 0%, positive control 100% | activation, % at 6.8 µM | 3,400 tested, under 10 active | AID 743027;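 active means mean percent activation of the reporter above a cutoff set as the average over tested compounds plus their standard deviation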
hcDAF12 ag – confirmation of H. contortus DAF-12 agonists | 3,400 compounds, 61% hits | activation, % at 6.8 µM | AID 743032 | shares compounds with hcDAF-12 act | HEK293 hcDAF-12 lit1-tk-luc reporter, luminescence; % of Δ7-dafachronic acid response;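 active means mean activation across triplicate tests above the threshold derived from the earlier primary screen, cut at about 5.5% in these data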;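 further: 0% = DMSO only wells and 100% = 3 µM Δ7-dafachronic acid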
hgDAF12 conf – confirmation of H. glycines DAF-12 agonists. HEK293 GAL4-hgDAF12 luciferase reporter, agonist mode; percent of butyrate response. AID 743050. activation, % at 6.8 µM. 3,300 compounds, 80% hits. shares compounds with hgDAF-12 ag;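 active means mean activation over triplicate wells above the hit cutoff derived from the earlier primary screen, cut at about 11% in these data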;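 further: 0% = DMSO low control and 100% = 2 mM sodium butyrate high control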
LXR ag 2 – counter-screen for DAF-12 agonists: agonists of human LXR-beta | 3,300 tested, under 10 active | activation, % at 6.8 µM | HEK293 Gal4-LXR luciferase reporter, 24 h | shares compounds with hgDAF-12 ag;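 active means mean activation of the triplicate above a set limit carried over from the primary screen, none filed active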
* = called active by the depositor; . = no result given.

SMILES	ssDAF12 agonist	DAX1 inh-1	hgDAF-12 ag	DAX1 inh-2	hcDAF-12 act	DAX1 inh confirm	SF1 AF2mut Luc	hgDAF12 conf	LXR ag 2	others
CCN=C1NN=C(c2c[nH]c3ccccc23)CS1	3.7*	4.9*	15*	1	11*	12*	5.8*	20*	1	LXR ag=1;hcDAF12 ag=12*
Cc1nc2ccc(-c3nc4ccccc4o3)cc2[nH]1	0	5.2*	20*	0	3	15*	8.8*	22*	1
Cc1ccc(C(=O)CC(SCC(=O)O)c2ccc([N+](=O)[O-])cc2)cc1 (configuration not stated)	-1	1	1	-2	1	.	.	.	.
O=C(Nc1nc(-c2ccccc2)c(-c2ccccc2)s1)c1ccc(S(=O)(=O)N2CCCCC2)cc1	-1	0	1	-1	-1	.	.	.	.
Cc1ccc(N/N=C(\C#N)C(=N)N2CCCCCC2)cc1	2.0*	10*	19*	2	12*	16*	6.8*	23*	1	LXR ag=2;hcDAF12 ag=9.7*
O=c1[nH][nH]c(=O)c2c1[nH]c(=S)n2Cc1ccccc1	-1	-1	1	1	-1	.	.	.	.
O=C(O)c1ccc2c(c1)SC1=NS(=O)(=O)CCN12	-1	0	4	0	-1	.	.	.	.
COc1cc([N+](=O)[O-])ccc1NC(=O)NCC1CCN(Cc2ccc(Cl)cc2)CC1	-1	-1	0	-1	-1	.	.	.	.
CCN(CC)C(=O)CN1C(=O)C2CCCCN2C(=O)c2ccccc21 (configuration not stated)	-1	0	3	.	-3	.	.	.	.
COc1ccc(C(C)=O)cc1CSC(=S)N1CCSCC1	-1	-2	-3	.	-2	.	.	.	.
CCCc1nc2c3ccccc3ccn2c1Cc1ccc(C)cc1	2.3*	6.0*	18*	.	12*	8.0*	4.3*	11*	1	LXR ag=1;hcDAF12 ag=13*
Cc1ccc(Cn2nnc3c2-c2ccccc2S(=O)(=O)N(C2CC2)C3)cc1	-1	-1	0	.	-4	.	.	.	.
Cc1nn(-c2ccccc2)c(C)c1/C=N/Nc1nc2ccccc2[nH]1	1.8*	6.4*	22*	1	9.1*	17*	8.5*	17*	1	LXR ag=2;hcDAF12 ag=8.9*
CCOC(=O)Cc1csc(NC(=O)c2ccc3c(c2)OCO3)n1	-1	-1	0	-1	-1	.	.	.	.
CCOc1ccccc1NC(=O)NC(C)c1ccncc1 (configuration not stated)	-1	1	3	1	-2	.	.	.	.
COc1cccc(-c2nnc(-c3ccccc3NC(=O)c3ccc(C(C)(C)C)cc3)o2)c1	-1	0	-1	.	1	.	.	.	.
N#C/C(=N\Nc1ccc(Cl)cc1)C(=N)N1CCCCC1	1.0*	5.9*	15*	2	7.8*	15*	11*	19*	1	LXR ag=2;hcDAF12 ag=6.6*
CCN(CC)CCCNC(=O)CSc1nc2cccnc2n1C	0	1	4	.	2	.	.	.	.
O=C(Nc1nc2c(s1)COc1ccccc1-2)c1cccs1	-2	12*	15*	4.8*	0	8.8*	9.4*	7	0
C/C(=N\OC(=O)NC(C)C)c1sc(-c2ccc(Cl)cc2)nc1C	-1	1	5	0	1	.	.	.	.
Nc1ccc(C(=O)Nc2nc3ccccc3s2)cc1	1.2*	5.3*	21*	-2	6.6*	5.6*	3.0*	21*	1	LXR ag=2;hcDAF12 ag=8.7*

High-throughput results as filed in PubChem.
